# Reference: PubChem BioAssay (NCI)
# About 79,000 compounds went through this panel and 15% of them were active in at least one assay; those are over-represented in the sample as a whole. Unmarked numbers belong to inactive results. Calls of active or inactive are those of the source. Cut-off read from the data, not from the text of the source: active = growth inhibition above about 70%; inactive = the rest.
# Experiments:
# [1] = NCI Yeast Anticancer Drug Screen. Data for the rad52 strain (AID 147);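 note: 0% = growth of vehicle-treated control cultures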; conditions: S. cerevisiae rad52 mutant growth inhibition, active compounds read high
# Outline: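 DNA repair-defective yeast; compound exposure; growth scored against vehicle controls.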
# [2] = NCI Yeast Anticancer Drug Screen. Data for the wt1 strain (AID 149);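 note: 0% = growth of vehicle-treated wt1 cultures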; conditions: S. cerevisiae wt1 strain (SPY 50644) growth inhibition, active compounds read high
# Outline: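 Growth inhibition read against vehicle controls after compound exposure of the wt1 yeast strain.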
# [3] = NCI Yeast Anticancer Drug Screen. Data for the rad50EPP+ strain (AID 151);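 note: 0% = growth of vehicle-treated control cultures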; conditions: S. cerevisiae rad50 mutant strain, active compounds read high
# Outline: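 rad50EPP+ yeast treated with test compounds. Readout: growth vs vehicle control.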
# [4] = NCI Yeast Anticancer Drug Screen. Data for the mgt1 strain (AID 153); conditions: S. cerevisiae mgt1 mutant growth inhibition, active compounds read high
# Outline: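 Growth inhibition relative to vehicle controls was scored for the mgt1 yeast strain after compound exposure.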
# [5] = NCI Yeast Anticancer Drug Screen. Data for the rad50 strain (AID 155);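 note: 0% = growth of vehicle-only cultures of the same strain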; conditions: S. cerevisiae rad50 strain growth inhibition, active compounds read high
# Outline: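 Readout: growth inhibition relative to vehicle-treated cultures. Compound exposure was carried out in a genetically defined yeast strain deficient in DNA damage repair.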
# [6] = NCI Yeast Anticancer Drug Screen. Data for the mec2-1 strain (AID 157); conditions: S. cerevisiae mec2-1 strain, active compounds read high
# Outline: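 Growth inhibition is read against vehicle-treated controls after compound exposure of the mec2-1 yeast strain, which is defective in DNA damage repair or cell cycle control.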
# [7] = NCI Yeast Anticancer Drug Screen. Data for the rad14 strain (AID 159);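 note: 0% = growth of vehicle-treated control cultures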; conditions: S. cerevisiae rad14 strain growth inhibition, active compounds read high
# Outline: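 Growth inhibition vs vehicle controls; genetically altered yeast strain (DNA damage repair defect) treated with test compounds.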
# [8] = NCI Yeast Anticancer Drug Screen. Data for the sgs1 mgt1 strain (AID 161);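 note: 0% = growth of cultures given vehicle only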; conditions: S. cerevisiae sgs1 mgt1 strain, active compounds read high
# Outline: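 Compounds are added to genetically altered yeast, and growth is compared with cultures given vehicle alone to give percent inhibition.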
# [9] = NCI Yeast Anticancer Drug Screen. Data for the CLN2oe strain (AID 163);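 note: 0% = growth of vehicle-only control cultures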; conditions: S. cerevisiae CLN2oe strain, active compounds read high
# Outline: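 Compound-treated yeast; growth vs vehicle ctrl = % inhibition. Genetically altered strain (cell-cycle control).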
# [10] = NCI Yeast Anticancer Drug Screen. Data for the cln2 rad14 strain (AID 165);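 note: 0% = growth equal to vehicle treated cultures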; conditions: S. cerevisiae cln2 rad14 strain, active compounds read high
# Outline: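 Growth inhibition, relative to vehicle-treated controls, is the read-out. The test organism is a yeast strain with defined genetic alterations, cln2 rad14.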
# [11] = NCI Yeast Anticancer Drug Screen. Data for the bub3 strain (AID 167); conditions: S. cerevisiae bub3 mutant strain, active compounds read high
# Outline: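 Readout: yeast growth inhibition, expressed relative to vehicle-only wells. The test organism is a mutant strain from a panel with lesions in DNA repair or checkpoint genes.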
# [12] = NCI Yeast Anticancer Drug Screen. Data for the mlh1 strain (AID 171);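 note: 0% = growth of vehicle-treated control cultures of the same strain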; conditions: S. cerevisiae mlh1 strain growth inhibition, active compounds read high
# Outline: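 Compounds are applied to a genetically altered yeast strain, and its growth is compared with that of vehicle-treated cultures to give percent inhibition.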
# [13] = NCI Yeast Anticancer Drug Screen. Data for the sgs1 strain (AID 173);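 note: 0% = growth of vehicle-only control cultures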; conditions: S. cerevisiae sgs1 mutant, active compounds read high
# Outline: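 Compounds applied to genetically altered yeast; growth compared with vehicle-treated cultures to give % inhibition.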
# [14] = NCI Yeast Anticancer Drug Screen. Data for the mlh1 rad18 strain (AID 175); conditions: S. cerevisiae mlh1 rad18 strain growth inhibition, active compounds read high
# Outline: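 Cells of a genetically altered yeast strain, deficient in DNA damage repair, were treated with compound. Their growth was then compared with that of vehicle-treated cultures to give inhibition.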
# [15] = NCI Yeast Anticancer Drug Screen. Data for the rad18 strain (AID 177); conditions: S. cerevisiae rad18 mutant growth inhibition, active compounds read high
# Outline: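 Compounds are applied to a repair-deficient yeast strain, and growth is compared with that of vehicle-treated cultures to give percent inhibition.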
# [16] = at 5.0 µM (retest, dose inferred, filed as 0.5)
# [17] = at 50.0 µM (retest, dose inferred, filed as 5.0)
smiles,measurement,setting,value
CC1=NOC(=O)/C1=C/c1ccc2c(c1)OCO2,growth inhibition,[1]; at 1.2 µM,0%
same,growth inhibition,[1]; at 3.7 µM,4%
same,growth inhibition,[1]; at 11.0 µM,17%
same,growth inhibition,[1]; at 33.0 µM,32%
same,growth inhibition,[1]; at 100.0 µM,39%
same,growth inhibition,[2]; at 1.2 µM,5%
same,growth inhibition,[2]; at 3.7 µM,0%
same,growth inhibition,[2]; at 11.0 µM,2%
same,growth inhibition,[2]; at 33.0 µM,6%
same,growth inhibition,[2]; at 100.0 µM,13%
same,growth inhibition,[3]; at 1.2 µM,6%
same,growth inhibition,[3]; at 3.7 µM,5%
same,growth inhibition,[3]; at 11.0 µM,41%
same,growth inhibition,[3]; at 33.0 µM,47%
same,growth inhibition,[3]; at 100.0 µM,87% (active)
same,growth inhibition,[4]; at 1.2 µM,-4%
same,growth inhibition,[4]; at 3.7 µM,1%
same,growth inhibition,[4]; at 11.0 µM,1%
same,growth inhibition,[4]; at 33.0 µM,-10%
same,growth inhibition,[4]; at 100.0 µM,9%
same,growth inhibition,[5]; at 1.2 µM,1%
same,growth inhibition,[5]; at 3.7 µM,3%
same,growth inhibition,[5]; [16],0%
same,growth inhibition,[5]; at 11.0 µM,26%
same,growth inhibition,[5]; at 33.0 µM,49%
same,growth inhibition,[5]; [17],24%
same,growth inhibition,[5]; at 50.0 µM,82.2% (active)
same,growth inhibition,[5]; at 100.0 µM,59%
same,growth inhibition,[6]; at 1.2 µM,0%
same,growth inhibition,[6]; at 3.7 µM,-1%
same,growth inhibition,[6]; [16],13%
same,growth inhibition,[6]; at 11.0 µM,10%
same,growth inhibition,[6]; at 33.0 µM,12%
same,growth inhibition,[6]; [17],83% (active)
same,growth inhibition,[6]; at 50.0 µM,78.6% (active)
same,growth inhibition,[6]; at 100.0 µM,28%
same,growth inhibition,[7]; at 1.2 µM,2%
same,growth inhibition,[7]; at 3.7 µM,2%
same,growth inhibition,[7]; at 11.0 µM,7%
same,growth inhibition,[7]; at 33.0 µM,11%
same,growth inhibition,[7]; at 100.0 µM,29%
same,growth inhibition,[8]; [16],23%
same,growth inhibition,[8]; [17],58%
same,growth inhibition,[8]; at 50.0 µM,65.5%
same,growth inhibition,[9]; at 1.2 µM,-5%
same,growth inhibition,[9]; at 3.7 µM,3%
same,growth inhibition,[9]; at 11.0 µM,9%
same,growth inhibition,[9]; at 33.0 µM,15%
same,growth inhibition,[9]; at 100.0 µM,9%
same,growth inhibition,[10]; [16],2%
same,growth inhibition,[10]; [17],51%
same,growth inhibition,[10]; at 50.0 µM,20.4%
same,growth inhibition,[11]; at 1.2 µM,-5%
same,growth inhibition,[11]; at 3.7 µM,-1%
same,growth inhibition,[11]; [16],19%
same,growth inhibition,[11]; at 11.0 µM,3%
same,growth inhibition,[11]; at 33.0 µM,3%
same,growth inhibition,[11]; [17],30%
same,growth inhibition,[11]; at 50.0 µM,70.5% (active)
same,growth inhibition,[11]; at 100.0 µM,18%
same,growth inhibition,[12]; at 1.2 µM,3%
same,growth inhibition,[12]; at 3.7 µM,1%
same,growth inhibition,[12]; at 11.0 µM,6%
same,growth inhibition,[12]; at 33.0 µM,20%
same,growth inhibition,[12]; at 100.0 µM,26%
same,growth inhibition,[13]; at 1.2 µM,1%
same,growth inhibition,[13]; at 3.7 µM,1%
same,growth inhibition,[13]; at 11.0 µM,10%
same,growth inhibition,[13]; at 33.0 µM,19%
same,growth inhibition,[13]; at 100.0 µM,23%
same,growth inhibition,[14]; [16],23%
same,growth inhibition,[14]; [17],81% (active)
same,growth inhibition,[14]; at 50.0 µM,48.6%
same,growth inhibition,[15]; at 1.2 µM,2%
same,growth inhibition,[15]; at 3.7 µM,-12%
same,growth inhibition,[15]; at 11.0 µM,10%
same,growth inhibition,[15]; at 33.0 µM,36%
same,growth inhibition,[15]; at 100.0 µM,61%
